Compounds without any hit were thinned out: in the full panel of roughly 83,000, 20% have a hit.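 Negative percent growth values reflect cell death: -40 means 40% of the cells present at the start died, and -100 means all died.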 A number with no mark means an inactive call. Activity calls are given as the source filed them. The calls were made as follows: active = growth percent below 10; inactive = the rest.

Common to all, as to test: NCI-60 one-dose screen, 48 h (100 = growth as untreated, 0 = no growth, -100 = all killed)
What all share (conditions): 10 µM unless noted

For experiment [1], the system named is NCI-H23 lung.
In experiment [2] the test system is NCI-H226 lung.
Experiment [3] relates to NCI-H322M lung.
Experiment [4] has as its system HOP-62 NSCLC.
Experiment [5] deals with NCI-H460 lung.
For experiment [6], the system named is 786-0 renal.
Experiment [7] concerns DU-145 prostate.
The test system of experiment [8] is MDA-MB-231 breast.
For experiment [9], the system named is SF-268 CNS.
Experiment [10] has as its system SNB-19 CNS.
Experiment [11] concerns UACC-62 melanoma.
Experiment [12] relates to SK-MEL-28 melanoma.
The subject of experiment [13] is SN12C renal.
Experiment [14] deals with UO-31 renal.
Experiment [15] relates to OVCAR-5 ovarian.
The test system of experiment [16] is OVCAR-3 ovarian.
Experiment [17] deals with NCI/ADR-RES ovarian.
The subject of experiment [18] is MDA-MB-435 melanoma.
In experiment [19] the test system is MCF7 breast.
Experiment [20] has as its system KM12 colon.

`N#CC1=C(N)Oc2cc3c(cc2C1c1cccs1)OCO3` (stereo not given): the growth in [1] was 15.2%; in experiment [2], 47.6%; in experiment [3], 40.5%; in experiment [4] it was 26.3%; in [5] it was 15.6%; in [6] it was 49.5%. The growth in [7] was 15.5%; in [8] it was 41.8%; in [9], 47.3%; in experiment [10] it was 43.2%; in experiment [11], 31.1%; in experiment [12] it was 37.9%. The growth was 52.7% in experiment [13]; 49.2% in [14]; 52.2% in [15]; -15% (active) in experiment [16]; 3.49% (active) in experiment [17]; -7.43% (active) in experiment [18]. Also, the growth is 15.7% in experiment [19] and 34.2% in [20].
Consider `CCCCN(CCCC)CC(O)c1ccccc1` (stereo not given), for which the growth is 100% in experiment [1]; 113% in experiment [2]; 105% in experiment [3]; 114% in experiment [4]; 110% in [5]; 103% in [6]. The growth in experiment [7] was 113%; in experiment [8], 104%; in experiment [9], 114%; in [10], 106%; in experiment [11], 105%; in experiment [12], 103%. The growth in [13] is 111%; in [14], 100%; in [15], 93.6%; in [16], 108%; in experiment [17], 105%; in experiment [18] it was 105%. Also, the values for the growth in [19] and in experiment [20] were 105% and 104%, respectively.
For `CC1(C)N=C(N)N=C(N)N1c1ccc(OCCCCOc2ccc(S(=O)(=O)F)cc2)c(Cl)c1`, the growth in experiment [1] is 20%; in [2], 29.6%; in experiment [3], 23.2%; in [4], 28.3%; in [5], 4.24% (active); in [6], 20.6%. Also, the growth was 24.6% in [7]; 38.3% in experiment [8]; 17.9% in experiment [9]; 24.4% in [10]; 17.2% in [11]; 31.3% in experiment [12]. Also, the growth in [13] was 17.4%; in experiment [14], 67.7%; in experiment [15], 30.7%; in [16], 28.4%; in [17], 103%; in [18], 16.8%. The growth in experiment [19] is 9.19% (active); in experiment [20], 9.69% (active).

The values are drawn from PubChem BioAssay (NCI).
